The nature of experiment [1]: antimalarial activity against Dd2 strain (AID 2302;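 active means growth inhibition above 50% at the single 2 µM test dose, taken to imply half-maximal potency below 2 µM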;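 further: 0% = DMSO untreated growth and 100% = chloroquine plus artemisinin killed control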). As to conditions: P. falciparum Dd2 in RBCs, LDH growth readout, 72 h; at 2 µM; active compounds read high.
Experiment [2] in a line: human hepatoma cell viability loss – ATP luminescence, cytotoxicity control for P. falciparum antimalarial project, primary screen (AID 2303;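 active means inhibition above 50%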;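 further: 0% = DMSO wells and 100% = digitonin-killed cells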). As to conditions: HepG2 viability, 24-48 h, at 10 µM, active compounds read high.
Experiment [3] concerns the target L-lactate dehydrogenase (Plasmodium falciparum (isolate CDC / Honduras)) (UniProt Q27743). Nature of the experiment: PfLDH activity inhibition – cell lysate, 3D7 strain, counter-screen for P. falciparum growth inhibition project (AID 2304).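 Further: 0% = vehicle and 100% = reference inhibitor.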 As to conditions: P. falciparum 3D7 crude extract, LDH APAD/NBT absorbance; at 2 µM; active compounds read high.
Experiment [4] can be described thus: inhibition of 3D7 malaria parasite growth – strain 3D7 (AID 2306).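 Further: 0% = DMSO wells and 100% = chloroquine plus artemisinin control wells.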 The following applies: P. falciparum 3D7 erythrocytic growth, LDH absorbance, 72 h; at 2 µM; active compounds read high.
In experiment [5] the target is Calcium-dependent protein kinase 1 (Plasmodium falciparum (isolate 3D7)) (UniProt P62344). Nature of the experiment: PfCDPK1 kinase inhibitors, biochemical, TCAMS library (AID 1159585; cut-off not given, nearly all actives have IC50 up to about 0.98 µM;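 further: inhibitors leave more ATP so luminescence rises with inhibition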). The following applies: recombinant PfCDPK1, Kinase-Glo ATP depletion luminescence.
Calcium-dependent protein kinase 1 (Plasmodium falciparum (isolate 3D7)), sequence (P62344 whole entry, looked up): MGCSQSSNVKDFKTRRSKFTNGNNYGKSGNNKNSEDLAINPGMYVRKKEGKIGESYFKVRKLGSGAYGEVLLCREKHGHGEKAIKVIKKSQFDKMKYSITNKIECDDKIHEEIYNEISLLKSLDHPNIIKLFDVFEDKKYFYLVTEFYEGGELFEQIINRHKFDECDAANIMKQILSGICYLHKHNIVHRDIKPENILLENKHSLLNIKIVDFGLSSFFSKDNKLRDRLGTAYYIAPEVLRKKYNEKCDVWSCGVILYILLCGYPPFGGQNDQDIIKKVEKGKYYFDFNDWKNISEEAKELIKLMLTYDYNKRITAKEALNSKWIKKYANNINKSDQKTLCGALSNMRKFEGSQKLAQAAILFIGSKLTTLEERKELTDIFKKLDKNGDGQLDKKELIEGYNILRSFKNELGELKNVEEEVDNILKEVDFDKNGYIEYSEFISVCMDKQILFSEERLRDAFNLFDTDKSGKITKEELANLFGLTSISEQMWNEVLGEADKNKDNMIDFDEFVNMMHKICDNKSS
For experiment [6], the target named is Plasmodium falciparum protein kinase 6 (PK6, PF3D7_1337100) (UniProt Q8IDW1). Kind of experiment: PfPK6 kinase inhibitors, biochemical, TCAMS library (AID 1159586). As to conditions: recombinant PfPK6, Kinase-Glo ATP depletion luminescence.
Plasmodium falciparum protein kinase 6 (PK6, PF3D7_1337100), sequence (Q8IDW1 1-305): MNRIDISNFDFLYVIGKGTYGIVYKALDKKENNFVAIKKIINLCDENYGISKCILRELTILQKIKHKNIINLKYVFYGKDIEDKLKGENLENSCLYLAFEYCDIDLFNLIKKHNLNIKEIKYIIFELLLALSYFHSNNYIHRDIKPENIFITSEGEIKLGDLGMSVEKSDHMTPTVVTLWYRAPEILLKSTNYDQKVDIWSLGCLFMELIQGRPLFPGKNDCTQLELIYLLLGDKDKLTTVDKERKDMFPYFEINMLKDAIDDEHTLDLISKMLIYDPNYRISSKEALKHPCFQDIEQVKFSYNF
In experiment [7] the target is Protein kinase 7 (PK7), Plasmodium falciparum 3D7 (PF3D7_0213400) (UniProt Q7YTF7). Kind of experiment: inhibition of Plasmodium PK7 catalytic activity – biochemical, TCAMS antimalarial set, Kinase-Glo luminescence (AID 1159587). The following applies: recombinant PfPK7, Kinase-Glo ATP depletion luminescence.
Protein kinase 7 (PK7), Plasmodium falciparum 3D7 (PF3D7_0213400), sequence (Q7YTF7 1-343): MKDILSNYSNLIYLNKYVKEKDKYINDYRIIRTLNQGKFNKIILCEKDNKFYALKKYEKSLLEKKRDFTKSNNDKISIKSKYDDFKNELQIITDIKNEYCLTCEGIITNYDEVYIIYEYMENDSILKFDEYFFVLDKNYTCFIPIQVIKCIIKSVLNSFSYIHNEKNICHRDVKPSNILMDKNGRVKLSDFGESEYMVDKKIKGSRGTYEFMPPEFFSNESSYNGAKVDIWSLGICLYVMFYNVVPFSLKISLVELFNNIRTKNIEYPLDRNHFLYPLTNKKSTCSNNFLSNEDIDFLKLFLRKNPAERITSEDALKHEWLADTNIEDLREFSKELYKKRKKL
Experiment [8] has as its target Calcium-dependent protein kinase 4 (Plasmodium falciparum (isolate 3D7)) (UniProt Q8IBS5). Kind of experiment: PfCDPK4 kinase inhibitors, biochemical, TCAMS library (AID 1159588; cut-off not given, nearly all actives have IC50 up to about 0.91 µM). The following applies: recombinant PfCDPK4, Kinase-Glo ATP depletion luminescence.

Unmarked numbers belong to inactive results. For part of these data: Results with a measured potency or affinity are listed apart. The source made the active and inactive calls. Unless noted, how the calls were made is not given here.

L-lactate dehydrogenase (Plasmodium falciparum (isolate CDC / Honduras)), sequence (Q27743 whole entry, looked up): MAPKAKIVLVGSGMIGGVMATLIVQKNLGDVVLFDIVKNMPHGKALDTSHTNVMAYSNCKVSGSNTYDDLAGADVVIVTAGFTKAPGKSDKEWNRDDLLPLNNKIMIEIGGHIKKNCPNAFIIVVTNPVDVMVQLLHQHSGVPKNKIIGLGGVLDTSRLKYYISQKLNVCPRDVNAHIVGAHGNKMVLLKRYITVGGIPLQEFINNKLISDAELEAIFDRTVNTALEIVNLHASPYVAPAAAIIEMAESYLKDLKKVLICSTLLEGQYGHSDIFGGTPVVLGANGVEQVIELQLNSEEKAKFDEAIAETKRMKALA
Calcium-dependent protein kinase 4 (Plasmodium falciparum (isolate 3D7)), sequence (Q8IBS5 whole entry, looked up): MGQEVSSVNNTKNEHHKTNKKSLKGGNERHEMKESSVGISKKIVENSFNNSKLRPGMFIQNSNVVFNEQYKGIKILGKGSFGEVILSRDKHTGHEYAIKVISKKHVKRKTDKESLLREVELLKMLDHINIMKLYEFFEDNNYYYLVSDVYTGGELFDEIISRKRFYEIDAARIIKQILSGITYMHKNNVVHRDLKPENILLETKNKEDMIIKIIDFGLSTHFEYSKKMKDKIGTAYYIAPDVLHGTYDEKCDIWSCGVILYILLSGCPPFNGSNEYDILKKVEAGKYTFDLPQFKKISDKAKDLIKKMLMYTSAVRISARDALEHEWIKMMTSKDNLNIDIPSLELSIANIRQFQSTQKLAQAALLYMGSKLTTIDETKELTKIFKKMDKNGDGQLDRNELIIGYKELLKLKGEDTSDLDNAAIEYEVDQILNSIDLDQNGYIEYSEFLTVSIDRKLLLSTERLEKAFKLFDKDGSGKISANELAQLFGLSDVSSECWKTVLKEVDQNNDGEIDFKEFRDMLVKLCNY

Regarding `O=C(Nc1ccc(OC2CCN(Cc3ccccc3)C2)c(Cl)c1)c1ccc(F)cc1` (stereo not given), the growth inhibition was 87% (active) in experiment [1] and 90% (active) in experiment [4]. Moreover, the inhibition in experiment [2] and in experiment [3] was 7% throughout. For the same compound, the outcome in experiment [5], in experiment [6], in experiment [7] and in experiment [8] was inactive.

On to `Cc1cc(N)c2cc(NC(=O)c3cc(C(F)(F)F)cc(C(F)(F)F)c3)ccc2n1`, for which the growth inhibition is 99% (active) in experiment [1] and 102% (active) in experiment [4]. The inhibition is 100% (active) in experiment [2] and 5% in experiment [3]. Also, the result in experiment [5], in experiment [6], in experiment [7] and in experiment [8] was inactive.

On to `Cc1cc(N[C@@H](Cc2ccccc2)C(=O)Nc2ccccc2)nc(NCCc2ccccc2)n1`, for which the values for the growth inhibition in experiment [1] and in experiment [4] were 87% (active) and 101% (active), respectively. Besides, the inhibition in experiment [2] was 8%; in experiment [3], 3%. Moreover, the outcome in experiment [5], in experiment [6], in experiment [7] and in experiment [8] was inactive.

For the compound `COc1ccc(CNC(=O)C2Cc3ccccc3CN2Cc2ccc3ccccc3c2)cc1` (stereo not given), the growth inhibition in experiment [1] is 84% (active); in experiment [4] it was 96% (active). In addition, the inhibition was 15% in experiment [2] and -8% in experiment [3]. The outcome in experiment [5], in experiment [6], in experiment [7] and in experiment [8] was inactive.

Regarding `CN1CCC(N(Cc2ccc(-c3ccc(Cl)cc3)cc2)C(=O)Cn2c(CCc3cccc(F)c3F)cc(=O)c3ccccc32)CC1`, the values for the growth inhibition in experiment [1] and in experiment [4] were 88% (active) and 97% (active), respectively. Further, the inhibition in experiment [2] is 93% (active); in experiment [3], -3%. Further, the outcome in experiment [5], in experiment [6], in experiment [7] and in experiment [8] was inactive.

In the case of `Cc1ccc2[nH]c(C3CCCNC3)c(-c3ccncc3)c2c1` (stereo not given), the growth inhibition in experiment [1] is 22%; in experiment [4], 101% (active). Further, the values for the inhibition in experiment [2] and in experiment [3] were 10% and 0%, respectively. For the same compound, the outcome in experiment [5], in experiment [6], in experiment [7] and in experiment [8] was inactive.

For `Cc1nccn1Cc1cc(C(C)(C)C)c(O)c(C(C)(C)C)c1`, the values for the growth inhibition in experiment [1] and in experiment [4] were -4% and 99% (active), respectively. Also, the inhibition in experiment [2] is 8%; in experiment [3], -5%. The result in experiment [5], in experiment [6], in experiment [7] and in experiment [8] was inactive.

With `CN(CCCc1c[nH]c2ccccc12)CC1CCN(C(=O)/C=C/c2ccc(Cl)c(Cl)c2)CC1`, the figures for the growth inhibition in experiment [1] and in experiment [4] were 25% and 99% (active), respectively. In addition, the inhibition in experiment [2] is 37%; in experiment [3], -1%. In addition, the result in experiment [5], in experiment [6], in experiment [7] and in experiment [8] was inactive.

As for `CCNC(=O)c1cc(S(=O)(=O)N2CCN(c3ccccn3)CC2)cs1`, the growth inhibition is 94% (active) in experiment [1] and 97% (active) in experiment [4]. Moreover, the inhibition in experiment [2] was 7%; in experiment [3] it was 1%. Further, the result in experiment [5], in experiment [6], in experiment [7] and in experiment [8] was inactive.

`CC(C)n1ncc2c(C(=O)N3CCCc4ccccc43)cc(-c3ccccc3)nc21`: the values for the growth inhibition in experiment [1] and in experiment [4] were 82% (active) and 100% (active), respectively. The inhibition in experiment [2] is 5%; in experiment [3], 2%. Moreover, the result in experiment [5], in experiment [6], in experiment [7] and in experiment [8] was inactive.

With `COc1ccc(NC(=O)c2ccc(C=Cc3ccc(C(F)(F)F)cc3)cc2)cc1N1CCN(C)CC1`, the growth inhibition was 47% in experiment [1] and 99% (active) in experiment [4]. Further, the results for the inhibition in experiment [2] and in experiment [3] were 46% and -6%, respectively. Further, the result in experiment [5], in experiment [6], in experiment [7] and in experiment [8] was inactive.

`O=C(Nc1ccc2c(c1)CCC2)c1nc(N2CCN(c3ccncc3)CC2)ccc1Cl`: the growth inhibition in experiment [1] is 97% (active); in experiment [4] it was 101% (active). The results for the inhibition in experiment [2] and in experiment [3] were 55% (active) and -1%, respectively. For the same compound, the result in experiment [5], in experiment [6], in experiment [7] and in experiment [8] was inactive.

Consider `COc1ccccc1-n1ccnc1SCC(=O)Nc1cc(C(F)(F)F)ccc1Cl`, for which the growth inhibition in experiment [1] and in experiment [4] was 97% (active) throughout. Moreover, the inhibition in experiment [2] is -2%; in experiment [3], 2%. Also, the result in experiment [5], in experiment [6], in experiment [7] and in experiment [8] was inactive.

As for `c1cc2c3c(cccc3c1)NC(CCCCCCCCC1=Nc3cccc4cccc(c34)N1)=N2`, the growth inhibition in experiment [1] was 6%; in experiment [4] it was 93% (active). The figures for the inhibition in experiment [2] and in experiment [3] were 14% and 0%, respectively. In addition, the result in experiment [5], in experiment [6], in experiment [7] and in experiment [8] was inactive.

In the case of `Clc1ccc2c(NCc3ccccn3)ccnc2c1`, the growth inhibition in experiment [1] and in experiment [4] was 99% (active) each time. In addition, the inhibition in experiment [2] was 0%; in experiment [3], -4%. Further, the outcome in experiment [5], in experiment [6], in experiment [7] and in experiment [8] was inactive.

Take `COc1ccc(-c2cccc(NC(=O)c3cccc(Cl)c3)c2)cc1CN1CCN(C)CC1`: the values for the growth inhibition in experiment [1] and in experiment [4] were 48% and 101% (active), respectively. Moreover, the inhibition was 27% in experiment [2] and 1% in experiment [3]. Also, the result in experiment [5], in experiment [6], in experiment [7] and in experiment [8] was inactive.

Consider `Cc1ccc(C(c2nnnn2C2CCCC2)N(Cc2ccco2)Cc2ccccc2Cl)cc1` (stereo not given), for which the values for the growth inhibition in experiment [1] and in experiment [4] were 78% (active) and 85% (active), respectively. For the same compound, the figures for the inhibition in experiment [2] and in experiment [3] were 8% and -2%, respectively. The outcome in experiment [5], in experiment [6], in experiment [7] and in experiment [8] was inactive.

In the case of `CCNc1cc(C(=O)N[C@@H](Cc2ccccc2)[C@H](O)CNC2(Cc3cccc(Cl)c3)CCC2)cc(N2CCCCS2(=O)=O)c1`, the results for the growth inhibition in experiment [1] and in experiment [4] were 83% (active) and 95% (active), respectively. Also, the inhibition in experiment [2] is 22%; in experiment [3], 1%. Besides, the outcome in experiment [5], in experiment [6], in experiment [7] and in experiment [8] was inactive.

Take `Fc1cccc(Nc2nc(NCc3ccc(OCc4ccccc4)cc3)nc(Nc3cccc(F)c3)n2)c1`: the growth inhibition in experiment [1] is 14%; in experiment [4], 84% (active). Moreover, the inhibition in experiment [2] is 5%; in experiment [3] it was 1%. Besides, the result in experiment [5], in experiment [6], in experiment [7] and in experiment [8] was inactive.

With `CCOC(=O)C1=C(C)NC2=C(C(=O)CC(C)(C)C2)C1c1ccc(Cl)cc1` (stereo not given), the growth inhibition in experiment [1] was 84% (active); in experiment [4] it was 96% (active). Also, the inhibition in experiment [2] is 4%; in experiment [3] it was 1%. Moreover, the outcome in experiment [5], in experiment [6], in experiment [7] and in experiment [8] was inactive.

On to `N#Cc1ccc(-c2ccc(C(=O)Nc3ccc4c(c3)CCN(C3CCC3)CC4)nc2)cc1`, for which the growth inhibition in experiment [1] is 63% (active); in experiment [4], 99% (active). Besides, the inhibition in experiment [2] was 21%; in experiment [3] it was 0%. For the same compound, the result in experiment [5], in experiment [6], in experiment [7] and in experiment [8] was inactive.

Take `CC12CN3CC(C)(CN(C1)C3c1cc(Br)ccc1O)C2O` (stereo not given): the growth inhibition in experiment [1] was 2%; in experiment [4] it was 98% (active). The inhibition in experiment [2] was 5%; in experiment [3], -3%. Further, the result in experiment [5], in experiment [6], in experiment [7] and in experiment [8] was inactive.

As to `CC(C)C1=NCc2ccc([N+](=O)[O-])cc2C(=O)N1`, the growth inhibition in experiment [1] was -1%; in experiment [4] it was 98% (active). The inhibition in experiment [2] was 6%; in experiment [3] it was 4%. Moreover, the outcome in experiment [5], in experiment [6], in experiment [7] and in experiment [8] was inactive.

For `CCCc1cc(Cc2cnc(N)nc2N)cc(CCC)c1OCCCC(=O)OCC`, the growth inhibition in experiment [1] is -5%; in experiment [4], 94% (active). The inhibition in experiment [2] is -8%; in experiment [3], -2%. For the same compound, the outcome in experiment [5], in experiment [6], in experiment [7] and in experiment [8] was inactive.

On to `CN1CCC(N2CCN(Cc3ccc(-c4ccc(-c5nc6ccc(F)cc6[nH]5)s4)cc3)CC2)CC1`, for which the growth inhibition in experiment [1] and in experiment [4] was 100% (active) each time. Besides, the inhibition in experiment [2] was 62% (active); in experiment [3], 3%. The result in experiment [5], in experiment [6], in experiment [7] and in experiment [8] was inactive.

Take `Cc1cc(N2CCN(CC3CCCCC3)CC2)nc(Nc2ccc(Br)cc2)n1`: the figures for the growth inhibition in experiment [1] and in experiment [4] were 16% and 91% (active), respectively. Further, the inhibition in experiment [2] is -1%; in experiment [3], -6%. The outcome in experiment [5], in experiment [6], in experiment [7] and in experiment [8] was inactive.

Regarding `COc1ccc(Oc2ccccc2CNCC2CCN(CC3CCCCC3)CC2)cc1`, the growth inhibition in experiment [1] was 28%; in experiment [4], 85% (active). The inhibition in experiment [2] is 34%; in experiment [3] it was -8%. The result in experiment [5], in experiment [6], in experiment [7] and in experiment [8] was inactive.

On to `CC(Nc1ccnc2cc(Cl)ccc12)c1ccc(S(N)(=O)=O)cc1` (stereo not given), for which the growth inhibition is 21% in experiment [1] and 96% (active) in experiment [4]. Further, the inhibition in experiment [2] was 5%; in experiment [3] it was 3%. The result in experiment [5], in experiment [6], in experiment [7] and in experiment [8] was inactive.

With `Cc1onc(-c2ccc(Cl)cc2)c1-c1ccnn1S(=O)(=O)c1ccc(Cl)cc1`, the growth inhibition in experiment [1] is 99% (active); in experiment [4] it was 101% (active). Also, the inhibition in experiment [2] was -3%; in experiment [3] it was 3%. Besides, the result in experiment [5], in experiment [6], in experiment [7] and in experiment [8] was inactive.

For the compound `CN(C)c1ccc(CN2CCC(CNC(=O)c3cc(-c4ccccc4F)cs3)C2)cc1` (stereo not given), the growth inhibition was 33% in experiment [1] and 101% (active) in experiment [4]. Moreover, the inhibition in experiment [2] is 35%; in experiment [3], 2%. The outcome in experiment [5], in experiment [6], in experiment [7] and in experiment [8] was inactive.
